# Laboratory results reported in PubChem BioAssay.
# “And” between values parts separate entries of the source, which are not always exact repeats. Equal values may be shown once. For some of these results: Measured potencies and affinities stand elsewhere. Where a structure was tested more than once in an assay, its records may differ in their call. The source made the active and inactive calls. Cut-off read from the data, not from the text of the source, unless noted: active = parasite load remaining mostly below about 12% (no sharp cut-off); inactive = mostly above about 10%.
# How the values were obtained:
# [1] = blockers of polyQ-driven CASP3 activation – cell-based (AID 1583); conditions: polyglutamine-induced caspase-3 activation, cell assay; stronger effect = higher value;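 tested at 10 µM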
# [2] = yeast 75Q aggregation reduction – 75Q-TubU reporter (AID 1593); conditions: Yeast 75Q polyglutamine aggregation reporter
# [3] = restoration of touch response, mutant HTT neurons – whole organism, C. elegans mechanosensory neurons, N-terminal huntingtin (AID 1599); conditions: C. elegans polyQ-huntingtin mechanosensory neurons, stronger effect = higher value
# [4] = blockers of cytochrome c efflux from mitochondria – biochemical, purified mitochondria (AID 1603); conditions: stronger effect = lower value;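 note: mouse liver mitochondria challenged with calcium chloride; signal normalized to the plate average as 100%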
# [5] = polyglutamine aggregate formation blockers (AID 1604); conditions: polyglutamine-induced protein aggregation inhibition assay; stronger effect = higher value; tested at 2.5 µM
# [6] = glutamate transport activators, MN-1 cells, MN-1 cell line (AID 1612); conditions: MN-1 motor neuron cells, stronger effect = higher value;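 note: tested at 1 µM final; 0% = mean of DMSO vehicle wells on each plate; positive means more glutamate uptake than control and negative means less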
# [7] = GFP-Q80 aggregate reduction, neuronal-like cells, cell-based, NGF-treated PC12, GFPQ80 (AID 1614); conditions: PC12 NGF-treated GFP-polyQ80 inclusion reduction;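 note: lower means fewer inclusions and 0 means no inclusions at all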
# [8] = 75Q-TubH aggregate inhibition, S. cerevisiae, yeast (AID 1616); conditions: S. cerevisiae 75Q-TubH polyglutamine aggregation suppression; stronger effect = higher value
# [9] = P. berghei load reduction in hepatocytes – cell-based, HepG2, luciferase luminescence, HepG2 viability, primary screen (AID 624349);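 note: 100% = mean of DMSO negative control wells on the same plate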; conditions: P. berghei liver stage in HepG2, luciferase luminescence, concentration not given here; parasite load remaining: stronger effect = lower value; viability: measured here: HepG2 viability without parasites
# [10] = EMT-state selective cytotoxicity in co-culture – imaging, PC-3E GFP, TEM4-18 mCherry, primary screen (AID 1345086;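 active = compounds killing one labelled cell type while sparing the other, by normalised counts and ratio limits, not self-fluorescent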;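 for all read-outs here: cells exposed to compound for 72 h before imaging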;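 for red/green cell ratio (normalised): normalised mesenchymal count divided by normalised epithelial count so high means epithelial killing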); conditions: PC-3E GFP / TEM4-18 mCherry co-culture, imaging cell counts, at 1 µM; for red/green cell ratio (normalised): actives lie on both sides, counts scaled to control wells, 1 = unselective
# [11] = viability loss with induced miR-34 in A549 – imaging, A549 dox-inducible miR-34, nuclei and caspase counts, primary screen (AID 1347080;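 active = compounds whose cell count with miR-34 switched on is under 0.7 times the count with it off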); conditions: A549 miR-34 inducible, Hoechst nuclei count, 48 h
# [12] = galactose survival enhancers in mitochondrial complex I cybrids – cell-based, galactose medium, ATP luminescence, primary screen (AID 1645843;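 active = z-score of at least 1.8 in each of two replicates, scored against plate mean and spread of sample wells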;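 note: positive z means more ATP and so rescue of galactose-driven cybrid death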); conditions: complex I mutant cybrid cells, 72 h, stronger effect = higher value
# [13] = measured here: epithelial PC-3E GFP cell survival
# [14] = measured here: mesenchymal TEM4-18 mCherry cell survival
# [15] = stronger effect = lower value, cell number ratio, induced over uninduced
# [16] = measured here: relative caspase fold change +Dox/-Dox
# [17] = measured here: total cells with miR-34 induction, stronger effect = lower value
# [18] = measured here: total cells without miR-34 induction
compound,measurement,setting,value
C[C@H]1CC2C([C@@H](O)C[C@@]3(C)C2CC[C@]3(O)C(=O)CO)[C@@]2(C)C=CC(=O)C=C12 (some centres not stated),inhibition,[1],13.3%
same,score,[2],1.06
same,rescue above control,[3],-2
same,cytochrome c release ratio,[4],0.64
same,inhibition of aggregation,[5],83.1%
same,glutamate uptake change,[6],14.1%
same,inclusion score,[7],2
same,aggregation suppression score,[8],1.35
same,parasite load remaining,[9],110% (inactive) and 67.7% (inactive)
same,viability,[9],78.4% and 89.4%
same,red/green cell ratio (normalised),[10],1.21 (inactive)
same,normalised cell number,[10]; [13],1.36
same,normalised cell number,[10]; [14],1.64
same,fold change,[11]; [15],0.922 (inactive)
same,fold change,[11]; [16],1.43
same,cell count,[11]; [17],7440
same,cell count,[11]; [18],8070
NCC[C@@H](O)C(=O)N[C@@H]1C[C@H](N)[C@@H](O[C@H]2O[C@H](CN)[C@@H](O)[C@H](O)[C@H]2O)[C@H](O)[C@H]1O[C@H]1O[C@H](CO)[C@@H](O)[C@H](N)C1O (some centres not stated),inhibition,[1],-41.9%
same,score,[2],1.11
same,rescue above control,[3],-4.05
same,cytochrome c release ratio,[4],0.95
same,inhibition of aggregation,[5],36.6%
same,glutamate uptake change,[6],9.38%
same,inclusion score,[7],2
same,aggregation suppression score,[8],1.24
same,parasite load remaining,[9],115% (inactive) and 70.5% (inactive)
same,viability,[9],74.2% and 95.8%
same,red/green cell ratio (normalised),[10],1 (inactive)
same,normalised cell number,[10]; [13],1.2
same,normalised cell number,[10]; [14],1.2
same,fold change,[11]; [15],0.885 (inactive)
same,fold change,[11]; [16],0.583
same,cell count,[11]; [17],10600
same,cell count,[11]; [18],11900
C=C[C@H]1CN2CC[C@H]1C[C@@H]2[C@H](O)c1ccnc2ccc(OC)cc12,inhibition,[1],-2.2%
same,score,[2],1.5
same,rescue above control,[3],-7.29
same,cytochrome c release ratio,[4],0.97
same,inhibition of aggregation,[5],9.09%
same,glutamate uptake change,[6],13.1%
same,aggregation suppression score,[8],1.58
same,parasite load remaining,[9],68.2% (inactive) and 15.1% (active)
same,viability,[9],72.3% and 81.3%
same,red/green cell ratio (normalised),[10],1.16 (inactive)
same,normalised cell number,[10]; [13],1.05
same,normalised cell number,[10]; [14],1.21
same,fold change,[11]; [15],0.948 (inactive)
same,fold change,[11]; [16],2.86
same,cell count,[11]; [17],10900
same,cell count,[11]; [18],11500
NC(N)=N/N=C\c1c(Cl)cccc1Cl,inhibition,[1],-8.15%
same,score,[2],1.22
same,rescue above control,[3],-12.2
same,cytochrome c release ratio,[4],1.41
same,inhibition of aggregation,[5],61%
same,glutamate uptake change,[6],33.9%
same,inclusion score,[7],2
same,aggregation suppression score,[8],0.91
same,parasite load remaining,[9],56% (inactive) and 40.7% (inactive)
same,viability,[9],69.3% and 86.4%
same,red/green cell ratio (normalised),[10],1.13 (inactive)
same,normalised cell number,[10]; [13],1.05
same,normalised cell number,[10]; [14],1.18
same,fold change,[11]; [15],0.816 (inactive)
same,fold change,[11]; [16],0.826
same,cell count,[11]; [17],8780
same,cell count,[11]; [18],10800
CC(=O)[C@H]1CCC2C3C[C@H](C)C4=CC(=O)CC[C@]4(C)C3[C@@H](O)C[C@@]21C (some centres not stated),inhibition,[1],-9.54%
same,score,[2],0.84
same,rescue above control,[3],5.72
same,cytochrome c release ratio,[4],0.58
same,inhibition of aggregation,[5],53.9%
same,glutamate uptake change,[6],24.3%
same,aggregation suppression score,[8],0.683
same,parasite load remaining,[9],75.8% (inactive) and 64.6% (inactive)
same,viability,[9],70.5% and 91.2%
same,red/green cell ratio (normalised),[10],1.01 (inactive)
same,normalised cell number,[10]; [13],1.12
same,normalised cell number,[10]; [14],1.13
same,fold change,[11]; [15],0.946 (inactive)
same,fold change,[11]; [16],2.37
same,cell count,[11]; [17],8730
same,cell count,[11]; [18],9220
C[C@]12C=CC(=O)C=C1CCC1C3C[C@@H](O)[C@](O)(C(=O)CO)[C@@]3(C)C[C@H](O)[C@@]12F (some centres not stated),inhibition,[1],-13.4%
same,score,[2],1.07
same,rescue above control,[3],-12.1
same,cytochrome c release ratio,[4],1.15
same,inhibition of aggregation,[5],48.1%
same,glutamate uptake change,[6],-1.32%
same,inclusion score,[7],2
same,aggregation suppression score,[8],1.12
same,parasite load remaining,[9],233% (inactive) and 58.4% (inactive)
same,viability,[9],72.6% and 84.9%
same,red/green cell ratio (normalised),[10],1.46 (inactive)
same,normalised cell number,[10]; [13],0.85
same,normalised cell number,[10]; [14],1.24
same,fold change,[11]; [15],0.829 (inactive)
same,fold change,[11]; [16],2.83
same,cell count,[11]; [17],6430
same,cell count,[11]; [18],7760
C[C@@H]1CC2C3CCC4=CC(=O)C=C[C@]4(C)[C@@]3(F)[C@@H](O)C[C@]2(C)[C@@]1(O)C(=O)COP(=O)(O)O (some centres not stated),inhibition,[1],-13.7%
same,score,[2],2.71
same,rescue above control,[3],-9.5
same,cytochrome c release ratio,[4],0.74
same,inhibition of aggregation,[5],70.1%
same,glutamate uptake change,[6],6.45%
same,inclusion score,[7],2.5
same,aggregation suppression score,[8],1.87
same,parasite load remaining,[9],113% (inactive) and 77.9% (inactive)
same,viability,[9],75.1% and 87%
same,red/green cell ratio (normalised),[10],1.5 (inactive)
same,normalised cell number,[10]; [13],1.11
same,normalised cell number,[10]; [14],1.67
same,fold change,[11]; [15],0.847 (inactive)
same,fold change,[11]; [16],1.88
same,cell count,[11]; [17],7240
same,cell count,[11]; [18],8540
C#C[C@]1(O)CCC2C3CCc4cc(OC)ccc4C3CC[C@@]21C (some centres not stated),parasite load remaining,[9],13.7% (inactive)
same,viability,[9],131%
same,red/green cell ratio (normalised),[10],1.01 (inactive)
same,normalised cell number,[10]; [13],1.1
same,normalised cell number,[10]; [14],1.11
same,fold change,[11]; [15],0.913 (inactive) and 0.85 (inactive)
same,fold change,[11]; [16],1.29 and 1.24
same,cell count,[11]; [17],8740 and 9660
same,cell count,[11]; [18],9570 and 11400
same,z-score,[12],-1.44 (inactive)
